# Bioassay records from PubChem BioAssay.
# L3MBTL1 block = L3MBTL1 (human) inhibition. Q9Y468. AlphaScreen L3MBTL1–H3K9me1 peptide binding. Potency, µM (titrated, usually from 57.1 µM), for inactives: at the top dose activity, negative = inhibition, usual class: inhibitors. 230,000 compounds, 0.66% hits; further: on the % scale 0 is the no-effect control and ±100 the full control effect; nearly all actives have a fitted effect of over 60% in size
#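 L3MBTL1 50 nM + b-AHA-H3(1-15)K9me1 75 nM, 30 min RT; compound added, 30 min RT; streptavidin donor/Ni-chelate acceptor beads 10 ug/mL each final, 30 min RT dark; AlphaScreen read.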
# HP1b binding inh = HP1-beta chromodomain-methylated histone interaction inhibition; P83916; AlphaScreen HP1-beta / biotin-H3K9me3 peptide binding; Potency, µM (top dose mostly 114 µM), for inactives: at the highest dose activity change, negative = inhibition, most hits filed as inhibitors; 390,000 compounds, 0.56% hits; further: nearly all actives have a fitted effect of over 70% in size
#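 HP1-beta protein (50 nM final) preincubated 30 min at room temperature with biotinylated H3(1-18)K9me3 peptide (50 nM) in PBS pH 7.4, 0.01% Tween-20, then compound added for 30 min. AlphaScreen streptavidin donor/nickel chelate acceptor beads (10 ug/mL final), 30 min dark, luminescence read.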
# VDR inh = inhibitors of human vitamin D receptor; P11473; VDR-SRC2-3 peptide fluorescence polarization, 2 h; Potency, µM, inactives show max response, negative = inhibition, hits mostly inhibitors; 400,000 compounds, 0.93% hits; further: on the % scale 0 is the no-effect control and ±100 the full control effect
#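 Compounds are added to VDR with labelled SRC2-3 coactivator peptide and held 2 h at room temperature. Inhibition of the VDR–peptide interaction is then read as a change in fluorescence polarization.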
# JMJD2A Tudor inh = blocks the human JMJD2A Tudor domain. AlphaScreen JMJD2A-Tudor / H3K4me3 peptide binding. Potency, µM (top dose mostly 114 µM), for inactives: at the highest dose activity change, negative = inhibition, actives largely listed as inhibitors. 390,000 compounds, 4.4% hits. AID 504339; further: on the % scale 0 is the no-effect control and ±100 the full control effect; nearly all actives have a fitted effect of over 50% in size
# Target sequence (O75164 whole entry, looked up, the tested form may be a part): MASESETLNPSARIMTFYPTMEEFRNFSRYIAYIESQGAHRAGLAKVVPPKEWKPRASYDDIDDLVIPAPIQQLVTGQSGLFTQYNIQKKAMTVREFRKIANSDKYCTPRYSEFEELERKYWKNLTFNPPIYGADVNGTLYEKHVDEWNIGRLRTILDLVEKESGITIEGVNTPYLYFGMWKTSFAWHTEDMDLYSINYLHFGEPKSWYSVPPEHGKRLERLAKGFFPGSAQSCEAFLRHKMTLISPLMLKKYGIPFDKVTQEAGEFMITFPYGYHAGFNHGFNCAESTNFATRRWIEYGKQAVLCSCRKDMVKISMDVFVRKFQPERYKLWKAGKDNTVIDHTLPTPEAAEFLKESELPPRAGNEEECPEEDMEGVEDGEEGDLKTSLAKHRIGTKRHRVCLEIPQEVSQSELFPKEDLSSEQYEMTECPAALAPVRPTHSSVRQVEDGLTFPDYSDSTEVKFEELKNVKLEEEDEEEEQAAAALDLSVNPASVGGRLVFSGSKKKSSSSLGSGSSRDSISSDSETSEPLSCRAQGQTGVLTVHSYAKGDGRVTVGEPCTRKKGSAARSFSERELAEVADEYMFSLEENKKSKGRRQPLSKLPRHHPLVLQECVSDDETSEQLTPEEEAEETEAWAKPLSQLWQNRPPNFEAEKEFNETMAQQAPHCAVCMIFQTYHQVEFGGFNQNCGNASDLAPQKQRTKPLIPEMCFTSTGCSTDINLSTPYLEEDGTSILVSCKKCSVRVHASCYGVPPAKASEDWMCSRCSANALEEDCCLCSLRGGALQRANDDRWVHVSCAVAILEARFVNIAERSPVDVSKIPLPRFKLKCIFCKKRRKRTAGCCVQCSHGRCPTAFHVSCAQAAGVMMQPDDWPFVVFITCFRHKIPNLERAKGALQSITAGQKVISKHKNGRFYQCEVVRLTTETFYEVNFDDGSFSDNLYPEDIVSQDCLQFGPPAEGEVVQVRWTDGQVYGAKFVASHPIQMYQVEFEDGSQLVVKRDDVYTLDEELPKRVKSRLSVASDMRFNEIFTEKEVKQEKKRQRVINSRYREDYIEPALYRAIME
# PLK1 PBD inh = inhibitors of human PLK1 polo-box domain binding; AID 720504; 360,000 compounds, 2.8% hits; Plk1 PBD binding of FITC phosphopeptide, fluorescence polarization; Potency, µM, without a hit: max response, negative = inhibition, actives largely listed as inhibitors; further: series mostly up to about 57 µM; on the % scale 0 is the no-effect control and ±100 the full control effect; nearly all actives have a fitted effect of over 65% in size
# BAZ2B inh = blocks human BAZ2B. Potency, µM (top dose mostly 114 µM), without a hit: top-dose activity change, negative = inhibition, most hits filed as inhibitors. 360,000 compounds, 4.4% hits. AlphaScreen BAZ2B-H3K14Ac peptide displacement. Q9UIF8; further: on the % scale 0 is the no-effect control and ±100 the full control effect; nearly all actives have a fitted effect of over 60% in size
#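 AlphaScreen displacement: compounds (up to 110uM) incubated 30 min at room temperature with a preformed 50 nM BAZ2B/50 nM biotinylated H3K14Ac peptide complex in PBS pH 7.4 with Tween-20. Donor and acceptor beads at 10 ug/mL final added, 20 min light-protected before reading.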
# * hit, by the source's call; ? = inconclusive; · = no result given; ! = not confirmed by another sample; [ ] = remark or other dose. In the library only some 6.9% were active in any assay of this set; here they are far more common. The call rests on the fitted dose curve; in most records, active means well fitted curve in the direction sought with a large enough effect; inconclusive means small, poorly fitted or top-dose-only effect, or another doubt; inactive means no such curve, though single readings can be large; an effect the other way counts as inactive or inconclusive. Potency means the concentration at half of the fitted maximal effect.
SMILES,L3MBTL1 block,HP1b binding inh,VDR inh,JMJD2A Tudor inh,PLK1 PBD inh,BAZ2B inh
Cc1ccc(S(=O)(=O)Nc2ccc(O)c(S(=O)(=O)c3ccc(C)cc3)c2)cc1,·,11%,5%,-11%,-5%,-17%
CCCCCn1nc(-c2ccccc2)c2nc3ccccc3nc21,11%,478%,-17%,149%,21µM*,120%[57.1 µM]
COc1ccc(C(=O)c2cn(CC(=O)Nc3cc(OC)cc(OC)c3)c3ccc(OC)cc3c2=O)cc1,-1%,45%,-7%,-20%,·,2%
CCOc1ccc(C(=O)NC(=S)Nc2cccnc2)cc1[N+](=O)[O-],·,-5%,?,?,6µM*,-17%
N#Cc1ccsc1NC(=O)CN1CCN(c2ccccc2)CC1,-3%,19%,-13%,-17%,-2%,-9%
CCCCNC(=S)N(CCN(C)C)Cc1cc2cc3c(cc2[nH]c1=O)OCCO3,2%,38%,32%,-16%,-7%,-6%
C#CCOCCOCCOCCNc1nc(N2CCN(C(=O)C([C@@H](C)O)n3cc([C@@H](N)CCCCN)nn3)CC2)nc(N2CCN(C(=O)C([C@@H](C)O)n3cc([C@@H](N)CCCCN)nn3)CC2)n1 (some centres undefined),3%,27%,-6%,50µM*,4%,·
S=c1[nH]cc(-c2ccccc2)[nH]1,·,0%,-23%,25µM*,-10%,-8%
Cc1ccccc1N/C(=N/S(=O)(=O)c1ccccc1)c1ccc(F)cc1,-1%,2%,-16%,-7%[11.4 µM],38µM*,-15%
CC1=CC(=O)C=C(C)C1=NOS(=O)(=O)c1ccccc1,·,-16%,0%,-2%[57.1 µM],-26%,?
O=C(Nc1ccc(F)c(Cl)c1)N1CCC(CN2CCc3ccccc3C2)CC1,·,3%,4%,-20%,·,-8%
NC(=O)[C@@H]1CCCNc2c(F)cc([N+](=O)[O-])cc2C(=O)N[C@@H](CO)C(=O)N[C@@H](Cc2ccc(O)cc2)C(=O)N1,0%,15%,-13%,-27%,-13%,-37%
O=C(Cc1ccc(F)cc1)OCN1C(=O)c2ccccc2C1=O,·,46%,-18%,-9%,3%,79µM*
c1ccc(-n2cnc3cc(NCc4ccco4)ccc32)cc1,-25%,?,-18%,79µM*,-29%,?
O=C(O)C1Nc2c(cccc2C(F)(F)F)C2C=CCC12 (centres undefined),·,·,·,·,·,40µM*
Cc1cccc(CS(=O)(=O)Cc2ccc(C(=O)NCCc3ccccc3)o2)c1,·,-4%,-18%,-33%,27µM*,-2%
Cc1ccc(Cc2cnc(NC(=O)c3ccc4c(c3)CC(c3ccccc3)OC4=O)s2)cc1 (centres undefined),·,66%,10%,-6%,·,31%
CCc1cccc(NC(=O)CC2Oc3ccc(C)cc3NC2=O)c1 (centres undefined),·,7%,-23%,1%,·,-26%
Cc1ccccc1CN1C(=O)c2ccccc2S(=O)c2ccc(C(=O)NCc3ccco3)cc21 (centres undefined),·,20%,-8%,-16%,·,?
O=C(NCc1nnc(-c2nc3ccccc3[nH]2)o1)C1CCCCC1,·,·,·,-4%,·,·
CCCc1cc(-c2n[nH]c(=S)n2CC(C)C)cs1,1%,-2%,-21%,79µM*,-12%,-30%
CCOc1ccc(CCNC(=O)CN2C(=O)COc3ccc(S(=O)(=O)N4CCC(C)CC4)cc32)cc1,·,25%,-14%,-6%,·,-6%
O=C(Nc1ccccc1Cl)C(Cl)C(=O)c1ccccc1 (centres undefined),·,20%,-11%,-15%,1.7µM*,?
Nc1nc(CN2CCN(c3ccccc3)CC2)nc(N2CCCc3ccccc32)n1,-26%,-6%,-11%,50µM*,-5%,?
O=C(O)CNC(=O)c1ccc(N2CCOCC2)cc1[N+](=O)[O-],4%,20%,-1%,-4%,-6%,·
SMILES,L3MBTL1 block,HP1b binding inh,VDR inh,JMJD2A Tudor inh,PLK1 PBD inh,BAZ2B inh
COc1ccc(-n2c(=O)c3ccc(C(=O)NCc4ccc(C)cc4)cc3n(Cc3ccc(Cl)cc3)c2=O)cc1,·,47%,4%,-1%,·,·
O=C(O)[C@@]1(CCCCCCOc2ccc(Cl)cc2)CO1,·,·,-1%,·,·,·
CN1C/C(=C/c2cccnc2)C(=O)/C(=C/c2cccnc2)C1,-1%,36%,45µM*,-13%,-13%,-38%
CC(C)(C)c1ccc(C(=O)Nc2sc3c(c2C#N)CCC(C(C)(C)C)C3)cc1 (centres undefined),·,12%,-4%,1%,·,-13%
O=c1oc(-c2ccccc2)cc(Cl)c1Cl,·,18%,-23%,-4%,11µM*,-2%
CCc1nnc(NC(=O)CSc2nc(-c3ccc(OC)cc3)ns2)s1,7%,43%,-7%,-8%,-4%,-1%
Cc1cccc(NC(=O)C(CC(C)C)NC(=O)C2CCC(C)CC2)n1 (centres undefined),·,79%,6%,-4%[11.4 µM],-17%,-31%
COc1ccc(NC(=S)N/C(=N/S(=O)(=O)c2ccc(C)cc2)c2ccccc2)cc1,-4%,3%,-9%,-6%,-28%,-17%
Cc1ccc(Cl)c(OCCCCN(C)Cc2ccccc2)c1,4%,-36%,-5%,2.8µM*,2%,-35%
COc1cc(CN2CCN(c3ccc(C)cc3)CC2)cc([N+](=O)[O-])c1O,-5%,12%,-1%,-33%,-3%,?
CC(C)c1ccc(Nc2cc(C(=O)NCc3cccs3)c3ccccc3n2)cc1,·,22%,-9%,-13%,·,·
O=C1C(Nc2cccc(O)c2)=C(N2CCCCC2)C(=O)c2ccccc21,?,22µM*,?,14µM*,-19%,22µM*
CS(=O)(=O)N1CCN(c2ccccc2NC(=O)c2cc3ccccc3o2)CC1,·,9%,-17%,-16%,-4%,3%
O=C(c1ccc(Cl)c(S(=O)(=O)NCc2ccco2)c1)N1CCN(c2ccccc2F)CC1,·,-32%,-10%,56µM*,27µM*,-10%
CCCC(=O)Nc1sc(C)c(C)c1C#N,-1%,-6%,2%,-12%,21µM*,-23%
N#Cc1ccccc1S(=O)(=O)N1CCN(CC(O)COc2ccccc2F)CC1 (centres undefined),·,?,-4%,3.2µM*,7%,28µM*
CC1CCCCC1NC(=O)COC(=O)c1c2c(nc3ccccc13)/C(=C/c1ccco1)CC2 (centres undefined),?,-35%,-23%,45µM*,11µM*,45µM*
